# Laboratory results taken from ChEMBL document CHEMBL5308541, “MAIP: An Open-Source Tool to Enrich High-Throughput Screening Output and Identify Novel, Druglike Molecules with Antimalarial Activity” (ACS Med Chem Lett, 2023).
# In all, about 4,800 compounds went through this assay and about 420 (8.8%) showed an effect of 50% or more. Shown is part of a subset that was picked to be rich in strong results.
# System: Plasmodium falciparum
# Experiment: Confirmatory screen in NF54 nanoGlo assay, in single point, at 2uM, 72h
# Type: functional, Erythrocyte
# Conditions: timepoint 72 hour
row,Compound,% Inhibition [%]
1,c1ccc2c(Nc3ccc4[nH]cnc4c3)c3ccccc3nc2c1,98
2,Cc1ccc2[nH]c(CNC[C@@H](CO)C3CCC3)cc2c1C,65
3,CC(CNc1nc(NCC(C)N2CCOCC2)c2cc(Cl)ccc2n1)N1CCOCC1 (stereo unspecified),87
4,OC[C@H](CNCc1cc2ccc(F)cc2[nH]1)c1ccccc1Cl,72
5,Cc1cc(N2CCC(NC3CCNC(c4ccccc4)C3)CC2)nc(C)n1 (stereo unspecified),30
6,c1ccc(-c2ccnc(C3CCN(CC45CNCC4C5)CC3)n2)cc1 (stereo unspecified),94
7,CCN1C[C@H](Nc2nc(C)nc3sccc23)[C@@H](OC)C1,98
8,CCc1oc2ccccc2c1CNC[C@H](O)c1ccc(Cl)cc1,99
9,CN(C[C@H](O)COc1ccccc1CN1CCC(c2ccncc2)CC1)C1CCCCC1,39
10,Oc1ccc(OC(F)(F)F)cc1-c1ccc2nccn2n1,83
11,COc1ccc2cc(NC(=O)c3cc(-c4c(C)nn(C)c4C)[nH]n3)cnc2c1,73
12,CN1C(C)(C)CC(NC(=O)c2ccc(-c3cc(-c4cccc(C(F)(F)F)c4)n[nH]3)cc2)CC1(C)C,45
13,Cc1ccccc1CN1CCC(CNc2c3c(nc4ccccc24)CCC3)CC1,95
14,C[C@@H](CNC1CCN(C2CCN(C)CC2)CC1)c1cccc(Cl)c1,98
15,Cc1ccc2[nH]cc(-c3cc(N4CCOCC4)nc(N)n3)c2c1,57
16,O[C@H](COc1ccccc1CNCc1cc(-c2ccccc2)[nH]n1)CN1CCCCC1,80
17,CC1(N2CCC2)CCC(NC[C@H]2CCN(Cc3ccccc3)C2)CC1 (stereo partly specified),66
18,COCCN1CC[C@H](CN(C)c2ccnc3cc(Cl)ccc23)C1,98
19,Brc1cccc(NCCNC2CCN(Cc3cccnc3)CC2)c1,36
20,COCCN1CC[C@H](CNC2CCN(c3ncc4ccc(F)cc4n3)CC2)C1,59
21,N#Cc1ccc(N2C[C@H](COCC3CC3)C3(CCN(Cc4cccc(O)c4)CC3)C2)cc1C(F)(F)F,80
22,CCN(Cc1cnn(-c2cccc(Cl)c2)c1)CC1CCN(C2CCN(C)CC2)CC1,79
23,O=C(NCCN1CCCCC1)c1cccc(-c2cnc3ccc(F)cn23)c1,26
24,O[C@@]1(c2c[nH]nn2)CCN(c2ccnc3cc(Cl)ccc23)C1,59
25,CN1CCN(CC2CCN(c3ccnc4ccccc34)CC2)CC1,99
26,Cc1cc(C)c(CN2CCN(C)CC2)cc1CNCCCn1ccnc1C,38

row,Compound,% Inhibition [%]
1,COc1ccc2nc3cc(Cl)ccc3c(O)c2c1,57
2,c1ccc(CCC23CN(Cc4ccccn4)CC2CN(Cc2ccns2)C3)cc1 (stereo unspecified),88
3,CN1CCC(N2CCC(NC(=O)c3ccc(S(=O)(=O)N(C)C4CCCCC4)cc3)CC2)CC1,44
4,COc1cc2nc(-c3ccc(F)c4cccnc34)nc(N)c2cc1OC,98
5,COc1ccc2[nH]cc(-c3ccc(N)nc3)c2c1,-7
6,Cc1cc(O)c(Cl)cc1-c1cccc2c(N)ccnc12,91
7,Cc1ocnc1CNC[C@H](O)c1ccc(Cl)c(Cl)c1,89
8,O=C(Nc1cnc2c(c1)COCC2)c1cc2c(OC(F)(F)F)cccc2[nH]1,95
9,C[C@H](Nc1nc(N)c2ccccc2n1)c1cccc(-n2cncn2)c1,36
10,Brc1ccc2[nH]c3c(c2c1)CCCC3NC1CCc2[nH]cnc2C1 (stereo unspecified),97
11,Cc1cc(N2CCC(NCCCN3CCCc4ccccc43)CC2)nc(N)n1,74
12,CN1CCN(CCOc2ccccc2CN(C)Cc2cc3cc(F)ccc3[nH]2)CC1,87
13,COCCCN1CCC(Nc2ncnc3cc(C)c(C)cc23)CC1,97
14,Cc1ccc(-c2cccc3c(C(=O)NCCCN4CCC(N5CCCCC5)CC4)cc(C)nc23)cc1,98
15,CCNc1cc(C)nc(NCCNC(=O)Nc2cc(F)cc(F)c2)n1,76
16,Cn1nnc(C(=O)N2CCCCC23CCCCCC3)n1,68
17,NCCCCc1c(-c2cccnc2)[nH]c2c(Cl)cc(Cl)cc12,55
18,CCCc1cccc(CNC2CCN(C3CCN(C)CC3)CC2)c1,58
19,CN(C)C1(CNc2nc(C(F)(F)F)nc3cc4c(cc23)OCO4)CCCCCC1,49
20,CCC1(NC(=O)c2cc(C)c3ccccc3n2)CCOCC1,10
21,Cc1ccc2nc(-c3cccc(NC(=O)c4ccc(OC(F)(F)F)c(Cl)c4)c3)[nH]c2n1,72
22,COc1ccc2[nH]cc(C3=CCN(c4ccc5nnc(-c6ccccc6F)n5n4)CC3)c2c1,51
23,c1ccc(CN2CCC(CCNC[C@@H]3CCCN4CCCC[C@H]34)CC2)cc1,61
24,c1ccc(CNc2ccc(-c3noc(C45CCCN(CCC4)C5)n3)cn2)cc1,82
25,CCN(C)CC1CCN(c2nc(NCCOC)nc(N3CCC(CN(C)CC)C3)n2)C1 (stereo unspecified),1
26,Cn1cc(-c2cncc(C(=O)NC3CCN(c4cccc(F)c4)CC3)c2)cn1,51

row,Compound,% Inhibition [%]
1,Cc1ccc2nccc(N3CCC(N4CCC(O)CC4)CC3)c2c1,10
2,c1cncc(-c2ccc(CNC3CCN(Cc4cccs4)CC3)cc2)c1,45
3,COC(=O)c1cn(CCNc2ccnc3cc(Cl)ccc23)cc2c(O)nnc1-2,95
4,CC(C)c1ccc(-c2nc(CN3CCCCC3)cc(CN3CCCCC3)c2O)cc1,93
5,Cc1ccc(-c2cc(C(=O)NC3CCN(C4CCN(C)CC4)CC3)n[nH]2)cc1C,98
6,CN1CCC(N(Cc2ccccc2)C(=O)c2cc3cnccc3[nH]2)CC1,61
7,CN1CCN(CCNC2CCN3CCCC3C2)C(c2ccccc2)C1 (stereo unspecified),32
8,COc1ccc(-c2cc(-c3ccccc3O)n([C@@H]3C(=O)Nc4ccc(Br)cc43)n2)cc1,31
9,Fc1ccc(-n2cc(CNCCC3CCN(c4ccncc4)CC3)cn2)cc1,88
10,Cc1cc(F)ccc1N1CCC(NCCCNc2cccnc2)CC1,18
11,Clc1ccc2[nH]c3c(c2c1)CCCC3NC1CCN(C2CCOC2)CC1 (stereo unspecified),81
12,CCN1CCN(c2ccccc2CNCCC2CCN(C)CC2)CC1,18
13,Nc1ccc(-c2cc(OC(F)(F)F)ccc2O)cn1,11
14,c1cc(CNC2CCN(C[C@H]3CCOC3)CC2)c2cc[nH]c2c1,-7
15,c1ccc2c(CNCCC3CCN(c4ccncc4)CC3)csc2c1,77
16,CCNc1nc(C)cc(Nc2ccc(NC(=O)Nc3ccc(F)cc3F)cc2)n1,98
17,Cc1cccc(N2CCC(NCc3cc(C)cc(CN4CCN(C)CC4)c3C)CC2)c1,61
18,COc1ccc2c(C)cc(NCCCN3CCC[C@H](C(N)=O)C3)nc2c1,87
19,COCCN1CCC[C@@]2(CCN(c3ccnc4cc(Cl)ccc34)C2)C1,99
20,Cc1ccc2[nH]c(-c3cc4n(n3)CCN(c3ccnc(N)n3)C4)nc2c1C,89
21,O=C(NCC1CC1)c1cc2c(OCc3ccc(Cl)cc3)cccc2[nH]1,57
22,CC(C)(C)n1ncc2c(NCc3ccc4cccnc4c3O)ncnc21,27
23,O=C(NCc1ccc(N2CCNCC2)c(F)c1)c1ccc(-c2noc(C(F)(F)F)n2)cc1,57
24,CN(CCCn1ccnc1)c1ccnc2cc(Br)ccc12,99
25,CCOc1ccc2nc(N3CCC(N4CCC([C@H](O)c5cccnc5)CC4)CC3)nc(C)c2c1,29
26,Cc1cnccc1N1CCCN(Cc2ccccc2OCCN2CCN(C)CC2)CC1,99

row,Compound,% Inhibition [%]
1,O=C(NC1CCN(CCOc2ccc(Cl)cc2)CC1)c1c[nH]c2ccncc2c1=O,92
2,Nc1cc(N2CCC(c3nc4cc(F)ccc4[nH]3)CC2)nc(N2CCOCC2)n1,39
3,C[C@H]1CCCN(CCNC(=O)c2ccc(-c3ccc4c(=O)[nH]ccc4c3)cc2)C1,58
4,Nc1ccnc2ccc(-c3ccc(C(=O)NCC4CCOCC4)cc3)cc12,77
5,Cc1cccc(Nc2ccnc(Nc3ccc(N4CCN(C)CC4)cc3)n2)c1,93
6,COc1ccccc1-c1csc(C2CCN(CC[C@H]3CCCN3C)CC2)n1,26
7,OCCN1CCC(NCCc2cc(Cl)cc(Cl)c2)CC1,28
8,O=C(NCc1cccc(-c2cccnc2)c1)N[C@H]1CCN(C2CCCCC2)C1,48
9,CNc1nc(N2CCN(CC(=O)NC3CCCCC3)CC2)nc2ccccc12,23
10,CCCC(=O)NC1COCC1Cc1ccncc1 (stereo unspecified),83
11,CC1CN(c2ccccc2NC(=O)c2ccc(-c3cnco3)cc2)CC(C)O1 (stereo unspecified),-6
12,Cc1nc2ccc(Oc3ccccc3)cc2c(O)c1CN(C)C1CCN(C)CC1,22
13,CN(c1ccccc1)c1ccc(CN2CCN([C@H]3CCNC3)CC2)cc1,54
14,COCCNc1nc(N[C@@H](C)c2ccccc2)c2ccccc2n1,63
15,Cc1cnccc1NCCNCc1cccc(OCCCCN2CCOCC2)c1,95
16,O=C(CCc1nnc(-c2ccc(-c3ccccc3)cc2)o1)NC[C@@H]1CCCN2CCCC[C@H]12,56
17,Cc1c(CN2CCC(O)(Cn3ccnc3)CC2)[nH]c2c(Cl)cccc12,96
18,COc1ccc2cc(-c3cc(N)ccn3)[nH]c2c1,55
19,CN1CCN(CCCCNC2CC3CCC(C2)N3Cc2ccccc2)CC1 (stereo unspecified),34
20,CCCN1CCC(N2CC(c3cccnc3)C(c3nc(C4CCCC4)no3)C2)CC1 (stereo unspecified),-2
21,CNc1nc(N[C@H]2CCCN(Cc3ccc(Cl)cc3)C2)nc2c1CCC2,79
22,CN(C)Cc1cccc(CCNCc2csc(-c3ccc(C(F)(F)F)cc3)n2)c1,74
23,Clc1cccc(N2CC[C@H](CNC3CCN(Cc4ccco4)CC3)C2)c1,66
